This is an account of results in PubChem BioAssay AID652031 (The Scripps Research Institute Molecular Screening Center, 2013).

Among all 16,000 compounds or so, about 70 (0.4%) were called active. No stated cut-off is given here; in the data, active means inhibition above about 50%; inactive means the rest. For the sample, actives were picked, then their nearest neighbours and some compounds at random.

One may read the inhibition as the relative decrease from the control value, in per cent.

Kappa-type opioid receptor (Homo sapiens), sequence (P41145 whole entry, looked up): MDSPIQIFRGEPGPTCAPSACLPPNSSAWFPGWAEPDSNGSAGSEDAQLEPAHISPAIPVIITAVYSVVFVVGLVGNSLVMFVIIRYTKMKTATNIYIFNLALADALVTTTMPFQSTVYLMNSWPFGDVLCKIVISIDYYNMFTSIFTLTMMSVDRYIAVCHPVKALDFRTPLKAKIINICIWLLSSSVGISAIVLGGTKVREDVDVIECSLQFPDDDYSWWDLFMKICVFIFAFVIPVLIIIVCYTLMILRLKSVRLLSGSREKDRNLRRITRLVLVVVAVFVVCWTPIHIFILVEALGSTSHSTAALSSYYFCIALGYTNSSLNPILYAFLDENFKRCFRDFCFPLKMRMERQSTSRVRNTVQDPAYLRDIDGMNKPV

The test has as its target Kappa-type opioid receptor (Homo sapiens) (UniProt P41145). The test can be described thus: blocks the human kappa opioid receptor, Maybridge compounds (AID 652031). The conditions noted are these: OPRK1 cells, antagonist mode, fluorescence readout; at 9 µM; hits give high values.
As for `CCOCCOCCN(CC)c1ccc(N=Nc2c(C#N)cc([N+](=O)[O-])cc2C#N)c(NC(C)=O)c1`, the inhibition is -11.4% (inactive).

For the compound `N#Cc1cccnc1NNC(=O)Nc1ccc(OCc2ccccc2)cc1`, the inhibition is 13.7% (inactive).

On to `Cc1c(C)c(C)c(CSC(=N)CC#N)c(C)c1C`, for which the inhibition was -7.6% (inactive). Then `CC(C)c1ccc(N2C(=O)/C(=C\c3ccc(-c4ccc([N+](=O)[O-])cc4)o3)SC2=S)cc1`, with 8.3% (inactive); and `FC(F)(F)c1cnc(NN=C2CCSCC2)c(Cl)c1`, with -7.6% (inactive).

Take `O=C(O)CCC(=O)Nc1ccc2c(c1)OCCCO2`: the inhibition is 8.3% (inactive). The value for `CC(C)S(=O)(=O)c1cscc1N/C=C(/C#N)C(=O)C1CC1` was 14.8% (inactive); that for `O=C(CN1CCOCC1)NNC(=O)c1cccs1` was 9.5% (inactive).

Consider `CC1(C)CC(=O)C(N=Nc2c(F)cccc2F)=C(O)C1`, for which the inhibition is -7.3% (inactive). The value for `O=c1o[nH]c(-c2ccccc2)c1N=Nc1c(F)cccc1Cl` was 4.9% (inactive). On to `COC(C)(OC)c1ccc(C#N)c(=S)[nH]1`, for which the inhibition is -2.3% (inactive). The value for `O=C(c1ccc(F)cc1)C1CCN(Cc2cn[nH]c2-c2ccccc2)CC1` was -2.9% (inactive); that for `c1ccc(-c2nsc(N3CCNCC3)n2)cc1` was 1.1% (inactive). The value for `Clc1cncc(Cl)c1N/N=C/C1CC2C=CC1C2` (stereo unspecified) was 1.3% (inactive); that for `O=[N+]([O-])c1ccc(CSc2nc3cc(Cl)c(F)cc3[nH]2)cc1` was -10.8% (inactive); that for `CN(n1cnc2ccccc2c1=O)S(=O)(=O)c1cc(Cl)sc1Cl` was 4.5% (inactive). Then `O=C(c1ccc(Oc2ccc(Cl)cc2)c([N+](=O)[O-])c1)N1CCCC1`, with 4.1% (inactive).

Regarding `O=C(Nc1ccccc1N1CCOCC1)C1CCN(c2nccc(C(F)(F)F)n2)CC1`, the inhibition was 9.4% (inactive). Then `O=C1C=C(NNc2ccccc2)CCC1`, with -30.2% (inactive); and `CSc1sc(C(=O)Nc2cccc(Cl)c2)c(-c2cccs2)c1C#N`, with 5.9% (inactive); and `CC(N)=NCCc1ccncc1`, with -6% (inactive). Then `CN(C)c1cccc2c1c(NC(=O)Nc1ccc(OCc3ccccc3)cc1)nn2C`, with 60.6% (active); and `CC(C)(C)NC(=O)N/N=C/c1[nH]ncc1Br`, with 1% (inactive). Then `CS/C(=N/S(=O)(=O)c1c(C)noc1C)NNC(=O)Nc1ccc(Cl)cc1`, with 1.3% (inactive). For `Cc1oc(-c2ccc(Cl)cc2)cc1C(=O)O/N=C(\N)Cc1nc2cccnc2n1C1CC1`, the inhibition is -10.9% (inactive).

For `CN(C(=O)Nc1ccc(Cl)cc1)n1cnc2ccccc2c1=O`, the inhibition was -1.9% (inactive). The value for `CN(C)NC(=O)c1csnc1-c1c(Cl)cccc1Cl` was 36.6% (inactive); that for `Cc1ccccc1C(=O)NNC(=O)c1ccccc1C1=NCCCN1` was -4.3% (inactive). `CCOC(=O)CN1C(=O)/C(=C\c2ccc(C)o2)N=C1c1ccccc1`: the inhibition is 3.1% (inactive). Take `O=C1C(Cl)=C(Oc2cc(Cl)c(Cl)cc2Cl)C(=O)c2ccccc21`: the inhibition is 21.4% (inactive). The value for `O=C(NC(=O)C1CCN(c2ncccc2[N+](=O)[O-])CC1)Nc1ccc(Cl)cc1` was -2% (inactive).

Take `COc1ccc(OC(=O)/C=C/c2sc3ccccc3c2C)cc1`: the inhibition is 8.8% (inactive).

`S=C(NNC(=S)NC1CC2C=CC1C2)NC1CC2C=CC1C2` (stereo unspecified): the inhibition is -4.1% (inactive). The value for `O=c1oc(/C=C/c2ccccc2)nc2ccccc12` was -41.1% (inactive); that for `c1ccc(-n2cccc2)c(N2CCCCC2)c1` was -9.4% (inactive); that for `CSc1nnc(-c2ccc(C(F)(F)F)cn2)o1` was -0.1% (inactive). Take `O=[N+]([O-])c1ccc(CSc2nnc(-c3ccncc3)o2)cc1`: the inhibition is -7.8% (inactive). Then `COC(=O)c1cccc(CSc2ncccc2C(=O)O)c1`, with 15.2% (inactive); and `CC(C)(C)C(=O)Nc1c(Br)c(C2CC2)nn1-c1ccccc1`, with 4.1% (inactive). The value for `O=C(CCc1ccc(O)cc1)N/N=C/c1cc(Cl)cc(Cl)c1O` was 6.4% (inactive); that for `O=S(=O)(Cc1cccc(C(F)(F)F)c1)NCc1ccc2c(c1)OCO2` was 9.5% (inactive); that for `CSc1cccc(NC(=O)C(=O)NCCc2ccccn2)c1` was 17.5% (inactive). The value for `O=C1NC(=O)c2cc([N+](=O)[O-])c(Sc3c(Cl)cccc3Cl)cc21` was 4.3% (inactive). Turning to `Cc1ccc([N+](=O)[O-])c(C(=O)NCC(=O)O)c1`, the inhibition was -15.5% (inactive). Then `COc1ccc(/C=N/Nc2nc(C)cc(=O)[nH]2)c(OC)c1`, with 10.6% (inactive); and `O=[N+]([O-])c1ccc2ncccc2c1-n1cccc1`, with -23.5% (inactive). The value for `CC(=O)c1cc([N+](=O)[O-])c(NC2CCCCC2)s1` was -27.9% (inactive); that for `N#CCc1ccc(OC(=O)c2cccnc2)cc1` was -6.4% (inactive); that for `O=C(O)CC1(CC(=O)Nc2ccccc2-n2cccn2)CCCCC1` was 6.9% (inactive). Then `CCCc1c(C(=O)O)cnn1-c1ccc(Cl)cc1`, with -5.5% (inactive).

For the compound `COc1ccc2c(OC(C)=O)coc2c1`, the inhibition was -6.7% (inactive). Consider `CC(C)NC(=O)NNc1c(Cl)cncc1Cl`, for which the inhibition was 4.6% (inactive). Then `Cc1nn(-c2ccccc2)nc1C(=O)Nc1nnc(C2CC2)s1`, with 8.4% (inactive); and `N/C(=N\OC(=O)CCn1cccc(C(F)(F)F)c1=O)c1ccc(OC(F)(F)F)cc1`, with 3.1% (inactive); and `O=c1[nH]c2cc(Cl)c(Cl)cc2n1-c1ccncc1`, with -14.5% (inactive). Then `CCOC(=O)N1CCN(CC(O)COc2ccc(OC(F)(F)F)cc2)CC1` (stereo unspecified), with 3.6% (inactive). Then `CSc1nc(-n2nc(C)cc2C)nc(-c2ccco2)c1C#N`, with -17.5% (inactive); and `CN(C)c1cc(-c2cc(Cl)sc2Cl)oc(=O)c1Cl`, with -5% (inactive); and `N#Cc1c(-c2ccccc2)c(-c2ccccc2)n[nH]c1=O`, with 20% (inactive).

As for `O=C1CCC(=O)N(c2ccccc2)N1`, the inhibition was 14.7% (inactive). The value for `N/C(=N\OC(=O)c1cccc(Cl)c1)c1ccc2nonc2c1` was 3% (inactive).

As for `CCc1cnc(NS(=O)(=O)c2cc(Cl)sc2Cl)nc1-c1c(F)cccc1F`, the inhibition is 1.8% (inactive).

For the compound `COC(=O)C1=C(NNc2ncc(Cl)cc2C(F)(F)F)CSC1`, the inhibition was -2.3% (inactive). The value for `COC(=O)c1cc(C(N)=O)c(SC)s1` was 8.2% (inactive); that for `COC(=O)c1ccccc1N(C)C(=O)c1cc(OC)c(OC)c(OC)c1` was 2.6% (inactive). On to `CCCN(CCC)S(=O)(=O)c1ccc(C(=O)NNC(=O)c2cc(OC)c(OC)c(OC)c2)cc1`, for which the inhibition is -2.1% (inactive). The value for `O=C(O)C1CCC1C(=O)Nc1nnc(C2CC2)s1` (stereo unspecified) was 7.5% (inactive); that for `O=C(Nc1ccc(I)cc1Cl)C(=S)NCc1cccs1` was -3.3% (inactive); that for `C=CCn1c(SCC(=O)Nc2nnc(-c3cccs3)s2)nnc1-c1ccco1` was 8.8% (inactive). Then `O=C(Nc1ccc(F)cc1OC(F)(F)F)N1CCC(O)CC1`, with -18% (inactive); and `O=C(Nc1ccccc1C(F)(F)F)N1CCCC1c1cccnc1` (stereo unspecified), with -12.3% (inactive). For `COC(=O)c1ccccc1NC(=O)c1ccc(Oc2cc(Cl)cc(Cl)c2)o1`, the inhibition was -7% (inactive). Then `CCCc1nc(N)ncc1C(=O)OCC`, with -2.5% (inactive); and `COC(=O)c1cnc(N2CCCN(C(=O)C3COc4ccccc4O3)CC2)nc1C(F)(F)F` (stereo unspecified), with -8.4% (inactive); and `Cc1cc(/C(N)=N/OC(=O)c2cccs2)c(-c2ccccc2)o1`, with -13% (inactive). Regarding `COc1cccc2cc(C(=O)O)oc12`, the inhibition was 19.9% (inactive). In the case of `CO/N=C(/C)c1ccc2c(c1)CCO2`, the inhibition was 10.8% (inactive).

Consider `Cc1nc(C(F)(F)F)ccc1NC(=O)/C=C\C(=O)O`, for which the inhibition was -4.6% (inactive). Then `N#Cc1cn(-c2cccc(C(F)(F)F)c2)c(=O)n(Cc2ccc(Cl)cc2)c1=O`, with -10.4% (inactive); and `CC(=O)Nc1ccc(/C(N)=N/O)cc1`, with 9.1% (inactive); and `N#Cc1ccc(Oc2ccc(Cl)cc2)c([N+](=O)[O-])c1`, with 5.4% (inactive). The value for `COC(=O)c1ccc(S(=O)(=O)N2CCN(c3ccc([N+](=O)[O-])cn3)CC2)n1C` was -6.6% (inactive); that for `CC(C)(C)c1cc(NC(=O)/C(C#N)=C/c2cccc(Cl)c2Cl)c(C(N)=O)s1` was -7.1% (inactive). Then `CC(C)CCOS(=O)(=O)c1ccc2c(c1)Cc1cc(S(=O)(=O)OCCC(C)C)ccc1-2`, with -2.5% (inactive); and `CNC(=O)c1ccccc1I`, with -1.2% (inactive).

On to `CCOC(=O)CCSc1cc(-n2cccc2)c(Cl)cc1[N+](=O)[O-]`, for which the inhibition is -12.9% (inactive).

Regarding `Cn1cnnc1SCC(=O)Nc1cc(C(F)(F)F)cc(C(F)(F)F)c1`, the inhibition is 0.9% (inactive). Then `O=C(NCc1ccc(F)cc1F)c1cc(C(F)(F)F)cc(C(F)(F)F)c1`, with 2.1% (inactive). Turning to `Cc1noc(C)c1C(=O)N1CCOCC1`, the inhibition was 0.6% (inactive). Then `N#Cc1ccc(OS(=O)(=O)c2cc(C(F)(F)F)cc(C(F)(F)F)c2)cc1`, with -5.9% (inactive); and `O=C(CSc1nnc(-c2ccncc2)n1Cc1ccccc1)Nc1nnc(-c2ccco2)s1`, with 2.3% (inactive). The value for `Cc1cc(-c2noc(-c3cccs3)n2)no1` was -20.2% (inactive).

Turning to `c1ccc(C2=NCCN=C2c2ccccc2)cc1`, the inhibition is -1.9% (inactive). Then `CCCCCCCN=C(C)c1ccccc1O`, with -21.6% (inactive). Turning to `N#C/C(=C\c1cccn1S(=O)(=O)c1ccccc1)C(=O)c1ccccc1`, the inhibition was 7.4% (inactive). Then `FC(F)(F)c1ccc(-n2cn[nH]c2=S)cc1`, with -0.4% (inactive). For the compound `N#Cc1c(C2CCCCC2)[nH]c(=S)[nH]c1=O`, the inhibition is -2.7% (inactive). The value for `COc1c(/C(N)=N/O)cc(C)c2c1CCC2` was -7.6% (inactive); that for `CCOC(=O)C(NC(=O)c1ccco1)(Nc1cc(C)ccn1)C(F)(F)F` (stereo unspecified) was -1.7% (inactive).

In the case of `COc1cccc(C(=O)c2sc3nsc(SCc4ccc(F)cc4)c3c2N)c1`, the inhibition was 81.9% (active). Then `O=C(NCc1cccnc1)c1ccccc1NC(=O)c1c(F)cccc1F`, with -15.7% (inactive).
